Screening data (PubChem BioAssay)
Shown is part of a subset that was picked to be rich in hits.
RE007 growth inh – less growth of the S. pombe RE007 Vpr strain; S. pombe RE007 Vpr strain, BacTiter-Glo ATP luminescence, 24 h; Potency, µM (titrated, usually from 92.2 µM), for inactives: top-dose activity change, negative = less growth, usual class: inhibitors; 0.21% of 360,000 active; active = well fitted falling curve with a large enough effect; inconclusive = small, poorly fitted or top-dose-only effect; inactive = no such curve, though single readings can be large or run the other way; also: potency is read from the fitted curve at half-maximal effect; % is scaled to controls: 0 for no effect and ±100 for the full control effect; nearly all actives have a fitted effect of over 50% in size
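Fission yeast RE007 carrying one integrated HIV-1 vpr copy, seeded at OD 0.01 in PMG+AL medium with 23 nL pinned compound. Grown 24 h at 30 degrees; viability read by BacTiter-Glo luminescence after 5 min.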
TbPYK inhibitor – T. brucei pyruvate kinase inhibition; 0.12% of 410,000 active; Q57TT1; TbPYK enzyme, Kinase-Glo Plus ATP luminescence, 45 min; Potency, µM (doses to about 76.8 µM), inactives show at the top dose activity, negative = inhibition, usual class: inhibitors; also: potency is read from the fitted curve at half-maximal effect; % is scaled to controls: 0 for no effect and ±100 for the full control effect; nearly all actives have a fitted effect of over 50% in size
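Assay buffer: 50 mM TEA pH 7.2, 100 mM KCl, 10 mM MgCl2, 0.05% BSA, 0.01% Tween-20. Pyruvate kinase from T. brucei plus substrate met compound, then ADP (130 uM final). Luminescence was read post 45 min RT.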
Shiga toxin inh – inhibitors of Shiga toxin in Vero cells; AID 2315; Vero cells, Shiga toxin protein synthesis inhibition reporter; inhibition, % at 38.7 µM; 9.2% of 290,000 active; in the data active = inhibition mostly above about 28%, no sharp cut-off; inactive = mostly below about 43%; also: 0% is about no effect
Giardia FBPA inh – blocks Giardia fructose-bisphosphate aldolase activity; A8B2U2; purified Giardia FBPA; Potency, µM (top dose mostly 59.6 µM), for the others: at the top dose activity, negative = inhibition, hits mostly inhibitors; 0.71% of 290,000 active; also: potency is read from the fitted curve at half-maximal effect; % is scaled to controls: 0 for no effect and ±100 for the full control effect; nearly all actives have a fitted effect of over 55% in size
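Giardia FBPA (40 nM reagent) was preincubated 10 min at RT with compound (up to 57.5 uM final), then substrate plus GAPDH/TPI/NAD/arsenate coupling system with diaphorase/resazurin was added; resorufin fluorescence (525/598 nm) was read after 20 min.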
CHX counter-1 – affects cycloheximide protein synthesis inhibition readout, counter-screen. cell reporter, cycloheximide protein synthesis inhibition counterscreen. max response, %. 12% of 300,000 active. AID 2314; in the data active = max response mostly above about 13%, no sharp cut-off; inactive = mostly below about 14%; also: read at 38.3 µM for the half of the compounds with a filed dose; 0% is about no effect
LmPK inh – blocks Leishmania mexicana pyruvate kinase activity; 0.37% of 290,000 active; Potency, µM (doses to about 57.5 µM), inactives show at the top dose activity change, negative = inhibition, actives largely listed as inhibitors; purified LmPK, Kinase-Glo ATP luminescence, 1 h; AID 1721; also: potency is read from the fitted curve at half-maximal effect; % is scaled to controls: 0 for no effect and ±100 for the full control effect
Target sequence (Q27686 whole entry, looked up): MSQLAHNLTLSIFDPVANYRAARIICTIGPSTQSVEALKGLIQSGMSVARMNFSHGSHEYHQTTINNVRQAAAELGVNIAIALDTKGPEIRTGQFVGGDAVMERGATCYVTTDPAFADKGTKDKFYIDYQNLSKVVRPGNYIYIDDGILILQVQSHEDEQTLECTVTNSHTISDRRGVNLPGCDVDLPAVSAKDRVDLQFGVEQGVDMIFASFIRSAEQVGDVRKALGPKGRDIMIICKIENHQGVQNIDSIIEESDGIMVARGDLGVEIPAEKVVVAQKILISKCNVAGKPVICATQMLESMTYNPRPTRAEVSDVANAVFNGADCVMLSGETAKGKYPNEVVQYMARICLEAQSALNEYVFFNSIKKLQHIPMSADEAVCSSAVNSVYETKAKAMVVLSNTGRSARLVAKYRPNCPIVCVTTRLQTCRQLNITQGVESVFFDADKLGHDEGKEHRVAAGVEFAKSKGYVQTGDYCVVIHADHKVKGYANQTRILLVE
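Kinase-Glo luminescence read after 1 h RT reaction of 0.1 nM LmPK with 0.5 mM PEP and 0.1 mM ADP. Activity scaled between uninhibited and enzyme-free controls.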
CHX counter-2 – affects protein synthesis reporter in cycloheximide counter-screen; AID 2318; shares compounds with Shiga toxin inh; Potency, µM (top dose mostly 38.3 µM), inactives show top-dose activity (activation), usual class: activators; Cycloheximide counterscreen, protein synthesis reporter, Shiga toxin assay; 3% of 510 active; calls by dose curve; also: potency is read from the fitted curve at half-maximal effect; 0% is about no effect
Active calls of the source: *; ? = inconclusive; · = no result given; + = active, no number. Unless noted, calls follow the shape of the dose curve; as a rule, active = well fitted curve in the direction sought with a large enough effect; inconclusive = small, poorly fitted or top-dose-only effect, or another doubt; inactive = no such curve, though single readings can be large; an effect the other way counts as inactive or inconclusive.

SMILES | RE007 growth inh | TbPYK inhibitor | Shiga toxin inh | Giardia FBPA inh | CHX counter-1 | LmPK inh | CHX counter-2
CCOC(=O)C1CCCN(c2nc3ccccc3nc2C(C#N)C(=O)OCC)C1 (stereo unspecified) | -6% | -5% | 133* | -15% | -1 | -1% | -3%
COc1ccc(S(=O)(=O)N2CCOC2CNC(=O)C(=O)NCCc2ccc(S(N)(=O)=O)cc2)cc1 (stereo unspecified) | -6% | -14% | 7 | -1% | 4 | -2% | ·
Cc1cc(=O)n(CC(=O)N2CCCc3ccccc32)c2c1c(C)nn2-c1cccc(F)c1 | · | 1% | · | · | · | · | ·
Cc1ccc(Cl)cc1NC(=O)COC(=O)c1ccc(COc2ccc3c(C)cc(=O)oc3c2)cc1 | · | · | 39* | 6% | -1 | 1% | 2%
O=C(CC(c1ccccc1)c1cc(Cl)ccc1O)N1CCCC1 (stereo unspecified) | -1% | 0% | 57* | 8% | 5 | 2% | -2%
CCCCN(C)CCCNC(=O)Cn1ncc2c3ccccc3n(Cc3ccccc3F)c2c1=O | · | 0% | · | · | · | · | ·
COc1ccccc1OCCN1C(=O)S/C(=C\c2ccco2)C1=O | ? | -2% | 32 | -12% | 7 | 3% | ·
Cc1ccc2nc(-c3ccccc3)cc(C(=O)NCC3CCCO3)c2c1 (stereo unspecified) | -12% | -6% | 40* | -6% | 10 | 4% | 1%
O=C(NCc1ccccc1Cl)c1cnc2ccccc2n1 | -12% | -3% | 46* | -9% | -1 | 5% | 7%
CCCCOC(=O)c1ccc(N=Nc2c(C)c(C#N)c(O)[nH]c2=O)cc1 | -8% | -1% | 47* | -14% | 8 | -1% | ?
Cc1ccc(CN2CCC(CNC(=O)c3ccc(NC(=O)C4=CSCCO4)cc3)CC2)cc1 | 3% | 4% | 22 | · | 10 | 3% | ·
O=C(NCCC1=CCCCC1)C1CCN(S(=O)(=O)c2cccc3cccnc23)CC1 | -9% | -8% | + | -2% | 9 | -1% | 3%
O=C(NCc1ccc(F)cc1)c1cnc(Cl)c(Cl)c1 | -17% | 1% | 6 | 11% | 2 | -5% | ·
CC(C)Oc1ccc(C(=O)NC(Cc2c[nH]c3ccccc23)C(=O)NN)cc1 (stereo unspecified) | 2% | -4% | 37* | 9% | 9 | 4% | 1%
Cc1cc(NC(=O)c2ccc(Br)o2)ccc1NC(=O)c1ccco1 | ? | -14% | 61* | -1% | 9 | ? | 5%
CCn1cc(C(=O)NCc2ccccc2Cl)cn1 | 27% | 2% | active | 11% | 8 | 10% | 0%
CCOc1ccc2nc(COC(=O)c3cccs3)c(C(=O)c3ccccc3)[n+]([O-])c2c1 | 8% | -5% | 22 | 6% | -1 | 3% | ·
COc1ccccc1C(=O)Nc1cccc(C(=O)OCc2cc(=O)n3cc(C)sc3n2)c1 | · | -3% | · | · | · | · | ·
Cc1cccc(N2CCN(S(=O)(=O)c3nnc(NC(=O)c4ccc(Cl)cc4)s3)CC2)c1 | · | 1% | · | · | · | · | ·
O=C(Cc1ccc(F)cc1)Nc1cccc2cccnc12 | 4% | 5% | 36* | -3% | -3 | 2% | 5%
Cc1ccc(NC(=O)C(C)N=C2NS(=O)(=O)c3ccccc32)cc1 (stereo unspecified) | -2% | -14% | 35* | 6% | 8 | 6% | -2%
Cc1c(NC(=O)c2cccs2)cccc1-c1nc2ccccc2s1 | -13% | -15% | 23 | -4% | 18 | 2% | ·
COc1cc(CNCc2ccccc2)c(Br)cc1OC1CCCC1 | -20% | 0% | -6 | -1% | -2 | 5% | ·
O=C(Nc1nnc(-c2ccccc2Cl)o1)c1ccco1 | -3% | -4% | 11 | ? | 9 | -13% | ·
O=C(Nc1cccc(-c2nnco2)c1)c1cccs1 | 12% | 3% | 12 | -8% | 1 | -1% | ·
COCCCNC(=O)NC(=O)c1ccccc1 | 0% | 5% | 18* | 1% | 5 | -1% | 2%
